Structures can show the parent of a compound that is named as a salt.
Experiments:
Details in all cases: incubation time: 27 h, anaerobic, 37 °C;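 for the amine columns active = adjusted P below 0.05 in both replicates with a change the same way and a mean fold change under 0.8 or over 1.25; inactive = the rest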
[1] = system: Clostridium sporogenes DSM 1664; assay: growth (OD595) fold change vs plate DMSO controls (fold change (ratio)); higher = more growth
Summary of the method: (§1)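 The reported measure is growth: the fold change against the median of DMSO controls on the plate. Absorbance at 595 nm from anaerobic 96-well mGAM cultures grown for 27 h at 37 °C was blank-subtracted, corrected for background with 20 µM compound solutions in water, and converted to OD with a calibration factor of 5. Fold changes above 1.5 appear as NA, and values are the mean of 2 biological replicates.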

Escherichia coli IAI1 [2] = assay: as above
Summary of the method: as §1

[3] = system: Klebsiella aerogenes DSM 30053; assay: as above
Summary of the method: as §1

[4] = system: Ruminococcus gnavus DSM 108212; assay: as above
Summary of the method: as §1

[5] = system: Klebsiella aerogenes DSM 30053; assay: fold change of Histamine concentration vs plate DMSO controls (fold change (ratio)); higher = more amine produced, active = hit call of the paper (significant change in both replicates, either direction)
Summary of the method: (§2)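 Extracts of whole anaerobic mGAM cultures were analysed for amines by LC–triple-quadrupole MS with dynamic MRM and external calibration curves, with drift corrected within batch. Four gut strains were grown at 37 °C for 27 h in 80 µL wells with compounds at 20 µM final, sweeteners at 50 µM final. Each value expresses fold change over plate DMSO controls. The average of 2 biological replicates is shown.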

[6] = system: Clostridium sporogenes DSM 1664; assay: fold change of Tryptamine concentration vs plate DMSO controls (fold change (ratio)); higher = more amine produced, active = hit call of the paper (significant change in both replicates, either direction)
Summary of the method: as §2

[7] = system: Ruminococcus gnavus DSM 108212; assay: as above
Summary of the method: as §2

Escherichia coli IAI1 [8] = assay: fold change of Putrescine concentration vs plate DMSO controls (fold change (ratio)); higher = more amine produced, active = hit call of the paper (significant change in both replicates, either direction)
Summary of the method: as §2

[9] = system: Klebsiella aerogenes DSM 30053; assay: as above
Summary of the method: as §2

Escherichia coli IAI1 [10] = assay: fold change of Cadaverine concentration vs plate DMSO controls (fold change (ratio)); higher = more amine produced, active = hit call of the paper (significant change in both replicates, either direction)
Summary of the method: as §2

[11] = system: Klebsiella aerogenes DSM 30053; assay: as above
Summary of the method: as §2

[12] = system: Ruminococcus gnavus DSM 108212; assay: fold change of 2-Phenylethylamine concentration vs plate DMSO controls (fold change (ratio)); higher = more amine produced, active = hit call of the paper (significant change in both replicates, either direction)
Summary of the method: as §2

Structure (SMILES) | growth [1] | growth (Escherichia coli IAI1 [2]) | growth [3] | growth [4] | fold change of Histamine concentration [5] | fold change of Tryptamine concentration [6] | fold change of Tryptamine concentration [7] | fold change of Putrescine concentration (Escherichia coli IAI1 [8]) | fold change of Putrescine concentration [9] | fold change of Cadaverine concentration (Escherichia coli IAI1 [10]) | fold change of Cadaverine concentration [11] | fold change of 2-Phenylethylamine concentration [12]
Cc1onc(-c2c(Cl)cccc2Cl)c1C(=O)N[C@@H]1C(=O)N2[C@@H]1SC(C)(C)[C@@H]2C(=O)O [Dicloxacillin sodium salt hydrate] (20 µM) | 0.000771 | 0.996 | 0.975 | 0.165 | 1.01 (inactive) | 0.0119 (active) | 0.05 (active) | 0.979 (inactive) | 1.01 (inactive) | 1.03 (inactive) | 0.994 (inactive) | 0.0548 (active)
CC(=O)Oc1ccc(C(=C2CCCCC2)c2ccc(OC(C)=O)cc2)cc1 [Cyclofenil] (20 µM) | 0.924 | 1.04 | 1.03 | 0.991 | 0.983 (inactive) | 0.873 (inactive) | 0.953 (inactive) | 1.05 (inactive) | 0.997 (inactive) | 0.997 (inactive) | 1 (inactive) | 0.942 (inactive)
Cn1cc([S+](C)[O-])c(=O)c2ccc(F)cc21 (centres undefined) [Flosequinan] (20 µM) | 0.995 | 1 | 1.01 | 1.06 | 1.03 (inactive) | 0.946 (inactive) | 0.958 (inactive) | 0.994 (inactive) | 1.02 (inactive) | 1.04 (inactive) | 0.999 (inactive) | 0.938 (inactive)
CC(=O)Oc1cc(C(C)C)c(OCCN(C)C)cc1C [Moxisylyte hydrochoride] (20 µM) | 1.11 | 1.04 | 1.03 | 1.22 | 0.989 (inactive) | 0.957 (inactive) | 1.04 (inactive) | 0.997 (inactive) | 1.03 (inactive) | 0.986 (inactive) | 1 (inactive) | 0.982 (inactive)
N=C(N)N1CCc2ccccc2C1 [Debrisoquin sulfate] (20 µM) | 1.11 | 1 | 1.02 | 1.13 | 1.01 (inactive) | 1.03 (inactive) | 1.02 (inactive) | 1.03 (inactive) | 1 (inactive) | 0.999 (inactive) | 0.993 (inactive) | 1.05 (inactive)
CN1CCC(=C2c3ccccc3CCc3sccc32)CC1 [Pizotifen malate] (20 µM) | 1.3 | 1.03 | 0.982 | 0.963 | 1.06 (inactive) | 1.01 (inactive) | 0.924 (inactive) | 1 (inactive) | 1.01 (inactive) | 1.04 (inactive) | 0.994 (inactive) | 0.987 (inactive)
NS(=O)(=O)c1cc2c(cc1Cl)NC(C(Cl)Cl)NS2(=O)=O (centres undefined) [Trichlormethiazide] (20 µM) | 1.14 | 1.08 | 1.01 | 1.07 | 1.05 (inactive) | 1.05 (inactive) | 1.03 (inactive) | 1.11 (inactive) | 1.02 (inactive) | 1.03 (inactive) | 0.984 (inactive) | 1.01 (inactive)
CCCCOC(=O)c1ccc(N)cc1 [Butamben] (20 µM) | 1.36 | 1 | 1.01 | 0.962 | 1 (inactive) | 1.04 (inactive) | 0.94 (inactive) | 0.935 (inactive) | 0.988 (inactive) | 1.01 (inactive) | 0.999 (inactive) | 0.915 (inactive)
O=C(O)CCc1nc(-c2ccccc2)c(-c2ccccc2)o1 [Oxaprozin] (20 µM) | 1.08 | 1.04 | 0.984 | 1.06 | 1.04 (inactive) | 1.03 (inactive) | 1.03 (inactive) | 1.01 (inactive) | 1 (inactive) | 0.96 (inactive) | 0.979 (inactive) | 1.1 (inactive)
CN(C)CCOC1=Cc2ccccc2Sc2ccc(Cl)cc21 [Zotepine] (20 µM) | 1.11 | 1.07 | 1.05 | 1.34 | 1 (inactive) | 1.01 (inactive) | 0.902 (inactive) | 1.08 (inactive) | 0.99 (inactive) | 1.05 (inactive) | 0.993 (inactive) | 0.924 (inactive)
Cc1cccc(C)c1NC(=O)CN1CCN(CCCC(c2ccc(F)cc2)c2ccc(F)cc2)CC1 [Lidoflazine] (20 µM) | 0.947 | 1 | 1.05 | 1.22 | 1.01 (inactive) | 1.04 (inactive) | 0.863 (inactive) | 1.09 (inactive) | 1 (inactive) | 0.995 (inactive) | 0.996 (inactive) | 0.906 (inactive)
CC(N/C(=N\C#N)Nc1ccncc1)C(C)(C)C (centres undefined) [Pinacidil monohydrate] (20 µM) | 0.925 | 1 | 0.98 | 1.13 | 1.08 (inactive) | 0.982 (inactive) | 1.09 (inactive) | 1 (inactive) | 1 (inactive) | 1.04 (inactive) | 0.981 (inactive) | 1.1 (inactive)

Source: the supplement of paper PMC12494721
